PNC assembly inh = inhibitors of perinucleolar compartment assembly | activity change (PNC), negative = inhibition, % at 10 µM | PC3M PTB-GFP, PNC prevalence imaging, 16 h; active compounds read low | hit rate 3.1% among 140,000;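 active means readout at or below -70, meaning at least 70% loss of cells showing the perinucleolar compartment, a nuclear body marking cancer cells; inconclusive means readout between -30 and a set limit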;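 further: plate controls were DMSO wells for no effect and camptothecin positive control wells for full effect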
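Compounds are pinned in duplicate onto adhered PC3M cells stably expressing GFP-tagged PTB and incubated 16 h at 37 C. Cells are then fixed, nuclei stained with Hoechst, and PNC-positive cells counted.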
IMPase inh = membrane-permeable compound that blocks inositol monophosphatase | P97697 | CHO-M1 cells, IP1 accumulation, HTRF TR-FRET ratio | inhibition (IP1 accumulation), % at 46.1 µM | 120,000 tested, under 10 active | AID 901; active means well fitted curve in the direction sought with a large enough effect in the signal ratio, not every such curve was filed as active; inconclusive means small, poorly fitted or top-dose-only effect, or a change in a side signal; inactive means no such curve, though single readings can be large or run the other way; the % refers to the signal ratio;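 further: cells stimulated with carbachol in lithium chloride buffer; plate controls were DMSO basal wells for no effect and reference inhibitor wells for full effect; higher means more IMPase inhibition seen as more IP1 and lower FRET ratio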
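Carbachol-driven Gq signalling in CHO-M1 cells (2000/well) generates IP1. Compounds that block IMPase raise IP1 and so reduce the FRET signal from Eu-anti-IP1 and d2-IP1 after a 10 min room-temperature lysis.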
ALDH1A1 block = inhibitors of human aldehyde dehydrogenase 1A1; AID 1030; P00352; Purified ALDH1A1, NADH fluorescence, propionaldehyde substrate; Potency, µM (doses to about 75.3 µM), inactives show at the highest dose activity, negative = inhibition, usual class: inhibitors; hit rate 7.3% among 220,000;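 further: potency means the concentration at half of the fitted maximal effect; plate controls were no enzyme wells and a reference inhibitor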
Target sequence (P00352 whole entry, looked up): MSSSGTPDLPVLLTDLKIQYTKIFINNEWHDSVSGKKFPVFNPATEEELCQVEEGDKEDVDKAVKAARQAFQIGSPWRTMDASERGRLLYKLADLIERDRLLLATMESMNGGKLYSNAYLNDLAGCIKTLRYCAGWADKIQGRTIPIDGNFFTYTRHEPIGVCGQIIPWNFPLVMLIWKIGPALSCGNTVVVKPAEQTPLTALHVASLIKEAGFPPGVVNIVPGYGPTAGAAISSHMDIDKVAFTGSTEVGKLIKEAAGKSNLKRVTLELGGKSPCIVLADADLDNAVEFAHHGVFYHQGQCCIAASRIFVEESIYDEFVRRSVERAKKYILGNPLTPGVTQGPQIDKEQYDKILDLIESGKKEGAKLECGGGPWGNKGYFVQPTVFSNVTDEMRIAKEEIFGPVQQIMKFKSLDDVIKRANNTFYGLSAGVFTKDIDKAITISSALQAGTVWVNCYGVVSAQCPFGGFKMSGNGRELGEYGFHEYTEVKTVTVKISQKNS
IMPase Li cell = cell-permeable IMPase inhibitors with lithium potentiation | CHO-M1 cells, IP1 TR-FRET (IP-One), carbachol + lithium | Potency, µM (doses to about 59.4 µM), inactives show at the top dose activity, negative = IMPase inhibition, usual class: inhibitors | hit rate 0.35% among 210,000 | AID 1457; active means well fitted inhibition curve with a large enough effect; inconclusive means small, poorly fitted or top-dose-only effect; inactive means no such curve, though single readings can be large or run the other way;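 further: IP1 builds up when IMPase is blocked and the TR-FRET signal falls; potency means the concentration at half of the fitted maximal effect; plate controls were basal vehicle for no effect and high inhibitor control for full effect; nearly all actives have a fitted effect of over 50% in size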
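IP1 accumulation measured by competitive TR-FRET in lysed CHO-M1 cells after 30 min compound exposure at 37C, with a small lithium addition to potentiate weak responses. Hill-equation AC50 from ratio and donor-channel data.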
HPGD inh = blocks human HPGD enzyme activity | purified HPGD, NADH fluorescence kinetic, PGE2 substrate | Potency, µM, for inactives: at the highest dose activity change, negative = inhibition, usual class: inhibitors | hit rate 4.3% among 150,000 | AID 894; further: potency means the concentration at half of the fitted maximal effect
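20 nM HPGD preincubated 15 min at room temperature with compound in 50 mM Tris-HCl pH 8, 0.01% Tween 20. Started with 1 mM NAD+ and 30 uM prostaglandin E2; NADH fluorescence (360/450 nm) read 5 times over 30-s intervals, last minus first.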
* marks the source's active call; other numbers are inactive results; ? = inconclusive; . = not tested or not shown; [ ] = dose if it differs, or a comment. Shown are actives, neighbours in structure and some others; about 11% of the full set was active somewhere. Unless noted, the call rests on the fitted dose curve; in most records, active means well fitted inhibition curve with a large enough effect (not every such curve was filed as active); inconclusive means small, poorly fitted or top-dose-only effect, or another doubt; inactive means no such curve, though single readings can be large or run the other way. Unless noted, on the % scale 0 is the no-effect control and ±100 the full control effect.

SMILES | PNC assembly inh | IMPase inh | ALDH1A1 block | IMPase Li cell | HPGD inh
O=C1CC2c3ccccc3C1C1C(=O)N(CCc3ccccc3)C(=O)C21 (centres undefined) | . | . | 16% | 6% | .
CC(=O)N1CCN(c2ccc([N+](=O)[O-])cc2)CC1 | . | . | 1% | 15% | .
CCN(CC(=O)Nc1ccc2c(c1)OCCO2)Cc1cc(=O)oc2c(C)c(C)ccc12 | ? | 3 | 16µM* | 12%[38.3 µM] | -17%
CCOCC(=O)Nc1nc2ccc(S(C)(=O)=O)cc2s1 | -6 | 10 | 18µM* | 23%[38.3 µM] | -26%
CCC(CC)C(=O)Nc1nnc(SCC(=O)N2CCN(c3ccccc3OC)CC2)s1 | -3 | -12 | 13µM* | -1%[38.3 µM] | -12%
CC(C)Oc1ccc(C(CC(=O)NCc2ccco2)c2ccccc2)cc1 (centres undefined) | 38 | 3 | ? | 37%[38.3 µM] | 11µM*
CC1=C(C(=O)Nc2ccccc2C)C2(CCCCC2)C(C(N)=O)C(=S)N1 (centres undefined) | -85* | . | -18% | -7% | -17%
O=c1[nH]c2ccc(Br)cc2c(-c2ccccc2)c1CN1CCOCC1 | -90* | -10 | ? | 7%[38.3 µM] | -13%
COCCn1c(=O)c(-c2cn(C)c3ccccc23)nc2cnc(N3CCNCC3)nc21 | . | . | ? | 13% | .
Cc1ccc(NC(=O)CSc2nnc3nc(C)cc(C)n23)cc1 | . | 1 | . | . | .
COc1ccccc1NC1SC(=O)N(c2ccccc2)C1=O (centres undefined) | 40 | 3 | 5µM* | -24%[38.3 µM] | -8%
CCCCS(=O)(=O)/C=C\C=C/S(=O)(=O)CCCC | ? | 9 | 4µM* | 19% | 25µM*
O=C(CSCc1c(Cl)cccc1Cl)Nc1nccs1 | -12 | 9 | -7% | -14%[38.3 µM] | 20µM*
COc1c(C2=CC(=O)N(C)C2=O)c2c(n1C)C(=O)c1ccccc1C2=O | . | . | 0% | 24% | -6%
O=C(COC(=O)c1cccc2ccccc12)Nc1ncc(C(F)(F)F)cc1Cl | 23 | -5 | ? | ? | ?
CN(C)S(=O)(=O)c1cccc(C(=O)OCC(=O)c2ccc3c(c2)NC(=O)CO3)c1 | 23 | 0 | 22µM* | 20%[38.3 µM] | -23%
COc1ccc2c(c1OC)C(=O)OC2Nc1nc(-c2ccc(-c3ccccc3)cc2)cs1 (centres undefined) | -123* | . | ? | -4% | ?
CC(C)[C@H](NC(=O)c1ccco1)C(=O)OCC(=O)N1CC(=O)Nc2ccccc21 | . | . | 14µM* | -6% | .
Cc1c(C=O)c2ccccc2n1CC(=O)NC(C)c1ccccc1 (centres undefined) | . | . | -5% | 7% | .
Cc1ccc(S(=O)(=O)Oc2ccc3c(c2)O/C(=C\c2cccnc2)C3=O)cc1 | 2 | -2 | 11µM* | 27%[38.3 µM] | -25%
CCN1CCN(S(=O)(=O)Cc2ccccc2)CC1 | 12 | 2 | 10% | -4%[38.3 µM] | -13%
Cc1cc2oc(=O)cc(CN3CCN(Cc4ccc5c(c4)OCO5)CC3)c2cc1C | 44 | -21 | -20% | 14% | -19%
O=C(CCN1CCc2ccccc21)c1ccc2c(c1)OCCO2 | -26 | 16 | 3.2µM* | 46%[38.3 µM] | -10%
O=c1c(-c2ccc(F)cc2)nc2cnc(Oc3cccc(Cl)c3)nc2n1C[C@H]1CCCO1 | . | . | ? | 20% | .
CCOc1cc(S(=O)(=O)Nc2ccc(Cl)cn2)ccc1Cl | ? | -4 | -12% | 3% | 0%
CN1C(=O)C(O)(CC(=O)c2cccnc2)c2ccccc21 (centres undefined) | ? | . | -3% | 1% | 3%
Cc1ccccc1CN1CCNC(=O)C1CC(=O)O (centres undefined) | -84* | 7 | ? | 12%[38.3 µM] | -1%
COc1ccc(CCNC(=O)C(=O)NCCOc2ccccc2Cl)cc1OC | 39 | . | ? | -1% | -8%
CCOc1ccc(C(=O)NC(=S)Nc2ccccc2N2CCOCC2)cc1Br | -24 | . | 4µM* | 15% | -13%
CC(C)=CCN1CCN(Cc2cnc(N3CCOCC3)s2)CC1CCO (centres undefined) | . | . | 25µM* | 1% | .
